Activity calls are given as the source filed them.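 The calls were made as follows: active = growth inhibition above 50% at the single 2 µM test dose, taken to imply half-maximal potency below 2 µM; inactive = the rest.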
Assay: antimalarial activity against Dd2 strain (AID 2302);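 also: 0% = DMSO untreated growth and 100% = chloroquine plus artemisinin killed control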
Conditions: P. falciparum Dd2 in RBCs, LDH growth readout, 72 h; at 2 µM; stronger effect = higher value

Compound | growth inhibition
COc1cc2nc(NCCc3ccccc3)nc(NCCCc3ccccc3)c2cc1OC | 101% (active)
COc1cc(C(=O)N2CC[C@@H](CCN3CCC4(CC3)CN(S(C)(=O)=O)c3ccccc34)C[C@H]2Cc2ccc(Cl)c(Cl)c2)cc(OC)c1OC | 99% (active)
COc1ccc(NC(=O)Nc2cccc(-c3cccc(-c4nc5ccc(F)cc5[nH]4)c3)c2)cc1 | 39% (inactive)
CCCc1ccc(S(=O)(=O)NC2CCN(C(=O)Nc3ccc(I)cc3)CC2)cc1 | -8% (inactive)
O=C(Nc1cccc(-c2ccc(-c3nc4ccc(F)cc4[nH]3)cc2)c1)c1ccncc1 | 96% (active)
Cc1ccc2c(NN=CC=Cc3ccccc3)cc(C)nc2c1 | 13% (inactive)
O=C1OC(c2ccccc2)(c2ccccn2)CN1C1CCN(Cc2cccn2-c2ccc(Cl)cc2)CC1 (configuration not stated) | 98% (active)
CCN(CC)CCN(Cc1ccc(-c2ccc(C(F)(F)F)cc2)cc1)C(=O)Cn1c(CCc2cccc(F)c2F)nc(=O)c2ccc(C(F)(F)F)cc21 | 55% (active)
N#Cc1cncc(-c2nc3c(N4CCC(Cc5ccccc5)CC4)cccc3n2C2CCNC2)c1 (configuration not stated) | 7% (inactive)
N#Cc1ccc(-c2cnc3ccc(NCc4ccc(S(N)(=O)=O)cc4)nn23)cc1 | 100% (active)
CCN(CC)CCN(Cc1ccc(-c2ccc(C(F)(F)F)cc2)cc1)C(=O)Cn1c(CCc2cc(F)cc(F)c2F)nc(=O)c2ccccc21 | 77% (active)
CC(C)c1cc(Oc2c(I)cc(CCCc3ncc[nH]3)cc2I)ccc1O | 1% (inactive)
c1ccc2c(c1)ncc1c3ccccc3[nH]c21 | 36% (inactive)
CSc1ccc(CN2CCC(NC(=O)c3ccc(-c4ccc(N(C)C)cc4)s3)CC2)cc1 | 26% (inactive)
Cc1cc(NC(=O)Nc2cccc(N(C)C)c2)c2ccccc2n1 | 95% (active)
CN(CCN1CCCC1)c1nc2ccc(-n3cnc4cc(-c5ccc(Cl)cc5)sc4c3=O)cc2[nH]1 | 15% (inactive)
CC(C)n1c(C2CCN(CC3CCN(C(=O)/C=C/c4ccc(Cl)c(Cl)c4)CC3)CC2)nc2ccccc21 | 7% (inactive)
Cc1ccc(NC(=O)Nc2ccc(Cl)c(C(F)(F)F)c2)cc1-c1ccc(C(=O)Nc2ccncc2)cc1 | 99% (active)
O=S(=O)(c1cccc(C(F)(F)F)c1)N1CCC(CO)(Cc2cccc(C(F)(F)F)c2)CC1 | 79% (active)

Compound | growth inhibition
CCOc1ccc(CCC(=O)O)cc1OCC | -3% (inactive)
COc1ccc2nccc([C@@H](O)CN3CCC(NCc4nc5c(C#N)cccc5[nH]4)CC3)c2c1 | 9% (inactive)
COc1ccc(C(O)CNC(C)CCc2ccccc2)cc1C(F)(F)F (configuration not stated) | 100% (active)
COc1cccc2cc(C(=O)N[C@@H](CC(C)C)C(=O)N[C@H](/C=N/NC(=O)c3ccccc3)Cc3cnc[nH]3)oc12 | 90% (active)
O=C(NCc1cccc2ccccc12)C1CCCN(C(=O)c2ccc(O)c(-c3ccc(Cl)c(Cl)c3)c2)C1 (configuration not stated) | 23% (inactive)
Cc1ccccc1C1CCN(C2CCC(NC(=O)c3cncc(-c4ccccc4)c3)CC2)CC1 (configuration not stated) | 92% (active)
O=S(=O)(NC1CCN(c2ccnc3cc(Cl)ccc23)C1)c1ccc(C(F)(F)F)cc1 (configuration not stated) | 98% (active)
O=C(Nc1ccc(OC2CCN(Cc3ccsc3)C2)c(Cl)c1)c1ccsc1 (configuration not stated) | 70% (active)
O=C(CCc1cnc[nH]1)Nc1cccc(-c2ccc(-c3nc4ccccc4[nH]3)s2)c1 | 37% (inactive)
Cc1cccc2c3c([nH]c12)C1(CCN(CCc2ccccc2)CC1)NC(C(=O)NCc1ccccc1)C3 (configuration not stated) | 52% (active)
Cc1cc(CNC(=O)c2ccc(-c3ccc(-c4nc5ccc(C(F)(F)F)cc5[nH]4)s3)cc2)on1 | 56% (active)
Oc1ccc(CCNc2nc(NCCOc3cccc4ccccc34)nc(N3CCNCC3)n2)cc1 | 8% (inactive)
Nc1c(Cl)cc(C(O)CNCCCCCCOCCc2ccc(CO)s2)cc1Cl (configuration not stated) | 71% (active)
N#Cc1ccc(NC(=O)c2ccc(C(=O)NCCCCN3CCC(c4ccc5c(c4OCCOC4CCCCO4)CCCC5)CC3)cc2)cc1 (configuration not stated) | 97% (active)
CCCc1cc(Cc2cnc(N)nc2N)cc(CCC)c1O | 5% (inactive)
CCn1c(C)cc(C=C2SC(=Nc3ccccc3)NC2=O)c1C | 87% (active)
COc1cccc(CNC(=O)[C@H]2CNCCN2C(=O)CCCc2ccccc2)c1 | 95% (active)
Clc1ccc(CNc2nc(NCCc3cnc[nH]3)nc(N3CCCC4CCCCC43)n2)cc1 (configuration not stated) | 100% (active)

Source: PubChem BioAssay
